TDP1 cell noCPT: qHTS for Inhibitors of human tyrosyl-DNA phosphodiesterase 1 (TDP1): qHTS in cells in absence of CPT; DT40 Tdp1-/- hTDP1 cells, no CPT, ATP luminescence, 48 h; AID 686978, 2013; Potency, µM (series often up to 46.2 µM), for the others: at the top dose activity change, negative = growth inhibition, actives largely listed as inhibitors; 15% of 420,000 active; also: potency is read from the fitted curve at half-maximal effect; nearly all actives have a fitted effect of over 55% in size
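Cells were dispensed at 400 per well, compounds added by pin tool, plates incubated ≥48 hr at 37 °C, then CellTiter-Glo added for 30 min at room temperature before luminescence reading. Line: DT40 Tdp1-/- complemented with hTDP1; camptothecin omitted.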
Gal4-VP16 FLuc: counter-screen for ROR gamma inhibitors: Gal4-VP16 reporter; 3.5% of 310,000 active; AID 2546; Drosophila S2 Gal4-VP16 UAS-luciferase, luminescence, 20 h; Potency, µM (doses to about 53.6 µM), for inactives: at the highest dose activity, negative = inhibition, hits mostly inhibitors;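 also: Gal4-VP16 expression switched on by copper sulfate through the metallothionein promoter; potency is read from the fitted curve at half-maximal effect; nearly all actives have a fitted effect of over 50% in size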
ELG1 DNA repair: inhibitors of ELG1-dependent DNA repair in HEK293T cells; HEK293T ELG1-luciferase reporter, luminescence, 16 h; DNA damage induced by 5-fluorouridine; Potency, µM (top dose mostly 46.1 µM), inactives show at the highest dose activity change, negative = inhibition, hits mostly inhibitors; 2.3% of 330,000 active; also: potency is read from the fitted curve at half-maximal effect; nearly all actives have a fitted effect of over 55% in size
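DMSO vehicle served as the neutral condition. Each well held 2,000 cells given 5-fluorouridine plus compound; after 16 hr at 37 °C/5% CO2, ONE-Glo was added and luciferase measured 30 min later.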
IL-1B inflam inh: blocks inflammasome-driven IL-1 beta release | THP-1 LPS/ATP IL-1B secretion, AlphaLISA, 16 h; hits give low values | activity change, % at 57.5 µM | 4.7% of 360,000 active | AID 743279; in the data active = activity change below about -50%; inconclusive = mostly about -30% to -49%
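Secreted IL-1B measured by AlphaLISA bead assay after 16 h compound exposure of THP-1 cells; compounds (final up to 57.5 uM) added 1 h before LPS (250 ng/mL) and ATP (1.25 mM) stimulation; lower signal means less secretion.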
RORg inh: blocks mouse ROR gamma transcriptional activity; P51450; AID 2551; 5.4% of 310,000 active; Drosophila S2 Gal4-RORgamma UAS-luciferase reporter, 20 h; Potency, µM (doses to about 53.6 µM), inactives show top-dose activity change, negative = inhibition, hits mostly inhibitors; also: potency is read from the fitted curve at half-maximal effect; nearly all actives have a fitted effect of over 60% in size
Target sequence (P51450 whole entry, looked up, the tested form may be a part): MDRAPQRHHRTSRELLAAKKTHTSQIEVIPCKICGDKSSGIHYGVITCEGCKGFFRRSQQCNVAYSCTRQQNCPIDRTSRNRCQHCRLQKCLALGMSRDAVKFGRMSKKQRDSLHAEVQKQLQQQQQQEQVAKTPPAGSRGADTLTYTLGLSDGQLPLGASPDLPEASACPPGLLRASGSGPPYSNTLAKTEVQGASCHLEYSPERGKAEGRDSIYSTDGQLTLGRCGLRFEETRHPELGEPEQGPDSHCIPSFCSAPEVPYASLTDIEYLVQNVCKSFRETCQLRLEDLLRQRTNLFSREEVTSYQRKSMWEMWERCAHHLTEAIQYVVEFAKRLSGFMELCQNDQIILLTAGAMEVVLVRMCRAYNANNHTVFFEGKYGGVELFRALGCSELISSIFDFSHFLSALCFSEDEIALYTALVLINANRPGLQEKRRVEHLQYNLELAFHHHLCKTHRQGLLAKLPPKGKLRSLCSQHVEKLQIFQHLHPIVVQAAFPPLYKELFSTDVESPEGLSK
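ROR gamma transcriptional activity was tracked as Gal4-UAS luciferase output in stably transfected Drosophila Schneider cells, with compound added 1 hr before 700 uM copper sulfate induction and a 20 hr ambient-temperature incubation.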
TDP1 cell CPT: DT40-hTDP1 cell growth loss with CPT. 12% of 420,000 active. chicken DT40 Tdp1-/-;hTDP1 cells + 20 nM CPT, ATP luminescence, 48 h. Potency, µM (highest dose often 46.2 µM), without a hit: at the highest dose activity change, negative = growth inhibition, most hits filed as inhibitors; also: potency is read from the fitted curve at half-maximal effect; nearly all actives have a fitted effect of over 55% in size
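Cell growth measured by CellTiter-Glo luminescence after a minimum 48 h, 37 C compound exposure with 20 nM CPT in Tdp1-knockout DT40 cells stably expressing hTDP1, seeded 400/well; qHTS titration format.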
Starred values were filed as active, the others as inactive; ! = not confirmed by another sample; [ ] = another dose, or the depositor's remark. Shown are actives, neighbours in structure and some others; about 21% of the full set was active somewhere. Unless noted, calls follow the shape of the dose curve; as a rule, active = well fitted curve in the direction sought with a large enough effect; inconclusive = small, poorly fitted or top-dose-only effect, or another doubt; inactive = no such curve, though single readings can be large; an effect the other way counts as inactive or inconclusive. % is scaled to controls: 0 for no effect and ±100 for the full control effect.

Results for CC(C)n1c(=S)[nH]c2ccccc2c1=O ?
TDP1 cell noCPT: inconclusive; Gal4-VP16 FLuc: 3.98µM*; ELG1 DNA repair: -4.0%; IL-1B inflam inh: 12.1; RORg inh: inconclusive; TDP1 cell CPT: -7.1%

Results for Cc1ccc(C(=O)c2oc3ccccc3c2N)cc1 ?
TDP1 cell noCPT: inconclusive; Gal4-VP16 FLuc: 20.5%; ELG1 DNA repair: inconclusive; IL-1B inflam inh: -9.9; RORg inh: 37.5%; TDP1 cell CPT: 16.4µM*

Results for CCOc1ccc(NC(=O)C2C3C=CC4(O3)C2C(=O)N(Cc2cccnc2)C4C(=O)NC2CCCCC2)cc1 (stereo not given) ?
TDP1 cell noCPT: -24.9%; Gal4-VP16 FLuc: 1.4%; ELG1 DNA repair: 8.0%; IL-1B inflam inh: 2.0; RORg inh: -1.6%; TDP1 cell CPT: -1.1%

How did CCC(Cc1ccccc1)n1c(=S)[nH]c2ccccc2c1=O (stereo not given) do in these assays?
TDP1 cell noCPT: -1.0%; Gal4-VP16 FLuc: inconclusive; ELG1 DNA repair: -2.1%; IL-1B inflam inh: 6.2; RORg inh: 3.55µM*; TDP1 cell CPT: 1.6%

What do the screens show for `COC(=O)c1cc(C(=O)Nc2nc3ccccc3[nH]2)cc([N+](=O)[O-])c1`?
TDP1 cell noCPT: 23.1µM*; Gal4-VP16 FLuc: -24.2%; ELG1 DNA repair: -27.4%; IL-1B inflam inh: 18.7; RORg inh: 1.41µM*; TDP1 cell CPT: -23.9%

Results for CCN(C(=O)Cn1cc(C(F)(F)F)ccc1=O)C1CCS(=O)(=O)C1 (stereo not given) ?
TDP1 cell noCPT: -5.0%; IL-1B inflam inh: -5.1; TDP1 cell CPT: -1.3%

Results for CCOc1ccc(-n2c(Cc3ccccc3)nnc2SCc2c(C)noc2C)cc1 ?
TDP1 cell noCPT: inconclusive; Gal4-VP16 FLuc: 0.9%; ELG1 DNA repair: -13.9%; IL-1B inflam inh: -1.3; RORg inh: -1.0%; TDP1 cell CPT: inconclusive

What do the screens show for `N#Cc1cnc2nc(SCc3ccccc3)nn2c1`?
TDP1 cell noCPT: inconclusive; Gal4-VP16 FLuc: 7.2%; ELG1 DNA repair: inconclusive; IL-1B inflam inh: -69.5*; RORg inh: -14.0%; TDP1 cell CPT: -0.9%

What do the screens show for `CC(C)Oc1cccc(C(=O)C2CCCN(C(=O)c3ccsc3)C2)c1` (stereo not given)?
TDP1 cell noCPT: -0.9%; Gal4-VP16 FLuc: 1.3%; ELG1 DNA repair: 1.1%; IL-1B inflam inh: 3.8; RORg inh: inconclusive; TDP1 cell CPT: 1.3%

What do the screens show for `Cc1sc(NC(=O)CN2CCN(c3ccccn3)CC2)c(C#N)c1C`?
TDP1 cell noCPT: -9.9%; Gal4-VP16 FLuc: 28.1%; ELG1 DNA repair: 11.6µM*; IL-1B inflam inh: -6.7; RORg inh: inconclusive; TDP1 cell CPT: -22.3%

Results for NC(=O)N=Nc1c(O)[nH]c2c(Br)cc(Br)cc12 ?
Gal4-VP16 FLuc: 1.4%; ELG1 DNA repair: -3.1%; RORg inh: -8.2%

How did CCc1nnc(NC(=O)CSc2nccn2-c2cccc(C)c2)s1 do in these assays?
TDP1 cell noCPT: -13.3%; Gal4-VP16 FLuc: -19.3%; ELG1 DNA repair: -11.6%; IL-1B inflam inh: 6.7; RORg inh: inconclusive; TDP1 cell CPT: -21.2%

Results for O=S(=O)(NC(=S)NC1CCCCC1)c1ccc(Br)cc1 ?
TDP1 cell noCPT: inconclusive; Gal4-VP16 FLuc: inconclusive; ELG1 DNA repair: 11.0%; IL-1B inflam inh: 14.5; RORg inh: 4.47µM*; TDP1 cell CPT: 10.1%

Results for COC(=O)c1cccc(Nc2nc(-c3cccnc3)nc3ccccc23)c1 ?
TDP1 cell noCPT: 9.2µM*; Gal4-VP16 FLuc: -3.0%; ELG1 DNA repair: 7.3µM*; IL-1B inflam inh: -22.3; RORg inh: 1.6%; TDP1 cell CPT: inconclusive

Results for CSc1ccc(CNC(=O)C2(C)CCCN(C(C)C)C2)cc1 (stereo not given) ?
TDP1 cell noCPT: -13.5%; IL-1B inflam inh: 15.1; TDP1 cell CPT: -16.2%

Results for CCCCCC(=O)NC(=S)Nc1ccc(N2CCOCC2)cc1 ?
TDP1 cell noCPT: inconclusive; Gal4-VP16 FLuc: 2.24µM*; ELG1 DNA repair: -6.7%; IL-1B inflam inh: -10.8; RORg inh: 1.26µM*; TDP1 cell CPT: -8.3%

Results for CC1(C)Cc2c(sc(NC(=O)c3ccc(S(=O)(=O)N4CCCCCC4)cc3)c2C#N)C(C)(C)N1 ?
TDP1 cell noCPT: -27.1%; Gal4-VP16 FLuc: -0.9%; ELG1 DNA repair: -1.6%; IL-1B inflam inh: 1.6; RORg inh: 12.8%; TDP1 cell CPT: -6.3%

How did COc1ccc(C2/C=C\CN(S(=O)(=O)c3ccc(C)cc3)C(C)C(=O)N2Cc2ccc(F)cc2)cc1 (stereo not given) do in these assays?
Gal4-VP16 FLuc: -7.5%; RORg inh: 14.9%

Results for O=[N+]([O-])c1ccc(CS(=O)(=O)c2ncn[nH]2)cc1 ?
TDP1 cell noCPT: -3.9%; Gal4-VP16 FLuc: -12.0%; ELG1 DNA repair: 6.6%; IL-1B inflam inh: 7.3; RORg inh: 29.7%; TDP1 cell CPT: 28.1%

What do the screens show for `Cc1cc(C)n(-c2nc(SCCN3CCOCC3)c3c4c(sc3n2)CCCC4)n1`?
TDP1 cell noCPT: 20.6µM*; IL-1B inflam inh: 23.1; TDP1 cell CPT: -31.9%

Results for CC1=C(/C=C/C(C)=C\C=C\C(C)=C\C(=O)O)C(C)(C)CCC1 ?
TDP1 cell noCPT: 25.9µM*!; Gal4-VP16 FLuc: 4.9%; RORg inh: inconclusive; TDP1 cell CPT: -13.5%[4.12 µM]

How did CC(C)C[C@H]1CN(CCCC[C@@H]2CNC(=O)C(=O)N2CCc2ccccc2)C(=O)C(=O)N1CCc1ccc(O)cc1 do in these assays?
TDP1 cell noCPT: -7.3%; IL-1B inflam inh: -23.5; TDP1 cell CPT: -0.3%

What do the screens show for `c1cnc(N2CCN(c3ncc4c(n3)CCNC4)CC2)nc1`?
TDP1 cell noCPT: -0.2%; TDP1 cell CPT: 16.3%

Results for CN(CC(=O)Nc1ccc(Cl)c(Cl)c1)CC(=O)N1CCc2ccccc21 ?
TDP1 cell noCPT: inconclusive; IL-1B inflam inh: -20.7; TDP1 cell CPT: -21.3%

What do the screens show for `O=C(Nc1ccc2c(c1)OCO2)N1CCN(c2ncc(C(F)(F)F)cc2Cl)CC1`?
TDP1 cell noCPT: 11.6µM*; Gal4-VP16 FLuc: -9.2%; ELG1 DNA repair: inconclusive; IL-1B inflam inh: -60.5*; RORg inh: inconclusive; TDP1 cell CPT: 20.6µM*

Results for CCOC(=O)C1=C(C)Nc2ncnn2C1c1cc(Br)ccc1F (stereo not given) ?
TDP1 cell noCPT: 25.9µM*; Gal4-VP16 FLuc: inconclusive; ELG1 DNA repair: -12.9%; IL-1B inflam inh: 12.8; RORg inh: -23.0%; TDP1 cell CPT: inconclusive

How did CC(C)=CCc1c(O)ccc2c1OC(c1ccc(O)c(O)c1)CC2=O (stereo not given) do in these assays?
TDP1 cell noCPT: 13µM*; Gal4-VP16 FLuc: -19.2%; ELG1 DNA repair: -1.3%; IL-1B inflam inh: 37.1; RORg inh: inconclusive; TDP1 cell CPT: 10.3µM*

Source: PubChem (National Center for Advancing Translational Sciences (NCATS))
